# Hits are enriched below; roughly 4.6% of the tested compounds scored in any of these assays.
# Tau fibril ThT – qHTS for Inhibitors of Tau Fibril Formation, Thioflavin T Binding. Potency, µM (highest dose often 57.4 µM), without a hit: top-dose activity, negative = inhibition, most hits filed as inhibitors. recombinant tau K18 P301L, heparin-induced fibrillization, ThT fluorescence. AID 1460, 2008. 270,000 tested, 2.1% active. Microtubule-associated protein tau (Homo sapiens), P10636; note: potency is the fitted concentration of half-maximal effect; nearly all actives have a fitted effect of over 55% in size
# Target sequence (P10636 561-689 P618L limits assumed): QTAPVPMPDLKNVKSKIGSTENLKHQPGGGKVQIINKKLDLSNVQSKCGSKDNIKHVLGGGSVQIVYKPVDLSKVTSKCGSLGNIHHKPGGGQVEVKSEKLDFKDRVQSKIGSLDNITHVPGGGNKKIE
#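 Heparin-induced (20 uM) aggregation of recombinant human K18 P301L tau, 15 uM unlabeled with 0.24 uM labeled, pH 7 acetate buffer, 6 hr at 37 C with compound. Fibrils quantified by 30 uM ThT fluorescence after 1 hr ambient incubation.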
# TexasRed fluor – Total Fluorescence Counterscreen for Inhibitors of the Interaction of Thyroid Hormone Receptor and Steroid Receptor Coregulator 2 | TRb/SRC2 Texas Red total fluorescence interference | 280,000 tested, 0.29% active | Potency, µM (series often up to 106 µM), for the others: at the highest dose fluorescence change, negative = quenching | AID 1479, 2009; active = well fitted curve in either direction with a large enough effect; inconclusive = small, poorly fitted or top-dose-only effect; note: potency is the fitted concentration of half-maximal effect
#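 Human TRb ligand-binding domain at 0.6 uM with 20 nM Texas Red SRC2 peptide in Tris buffer containing 1 uM T3 and 5% DMSO, incubated with compound 5 h at ambient temperature. Total fluorescence (555/632 nm) calculated as parallel + 2 × perpendicular.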
# Tau fluor counter – Counterscreen qHTS for Inhibitors of Tau Fibril Formation, Fluorescence Polarization; AID 1463, 2008; Potency, µM (titrated, usually from 57.7 µM), without a hit: at the top dose activity change, negative = decrease; 280,000 tested, 0.93% active; tau K18 P301L Alexa594 fluorescence, heparin fibrillization; note: potency is the fitted concentration of half-maximal effect; nearly all actives have a fitted effect of over 55% in size
#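 Human tau K18 P301L (15 uM unlabeled, 0.24 uM Alexa 594-labeled) in 100 mM sodium acetate pH 7 with 20 uM heparin, 6 hr at 37 C. ThT 30 uM added, 1 hr ambient; Alexa 594 FP and total fluorescence read at 555/632 nm.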
# TRb-SRC2 inh – qHTS for Inhibitors of the Interaction of Thyroid Hormone Receptor and Steroid Receptor Coregulator 2 | TRbeta-SRC2 peptide binding, fluorescence polarization; receptor liganded with 1 µM T3 | Potency, µM (highest dose often 106 µM), for inactives: at the highest dose activity change, negative = inhibition, usual class: inhibitors | 280,000 tested, 0.065% active;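 note: potency is the fitted concentration of half-maximal effect; plate controls were bound peptide for no effect and peptide without receptor for full effect; nearly all actives have a fitted effect of over 50% in size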
# Target sequence (P10828 whole entry, looked up): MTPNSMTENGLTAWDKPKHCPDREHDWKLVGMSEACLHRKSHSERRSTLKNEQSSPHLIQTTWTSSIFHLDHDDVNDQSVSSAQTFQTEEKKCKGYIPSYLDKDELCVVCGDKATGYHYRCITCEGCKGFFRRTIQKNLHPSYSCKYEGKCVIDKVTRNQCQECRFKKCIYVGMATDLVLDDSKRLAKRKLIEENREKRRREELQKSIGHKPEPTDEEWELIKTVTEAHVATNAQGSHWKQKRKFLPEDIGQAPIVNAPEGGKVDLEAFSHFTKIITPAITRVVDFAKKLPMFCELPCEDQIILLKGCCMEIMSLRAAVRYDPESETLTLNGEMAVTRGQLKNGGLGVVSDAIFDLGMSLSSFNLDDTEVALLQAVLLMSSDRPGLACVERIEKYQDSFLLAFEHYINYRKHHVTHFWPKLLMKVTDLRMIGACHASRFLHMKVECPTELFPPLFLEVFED
#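 Fluorescence polarization of 20 nM Texas Red SRC2 peptide with 0.6 uM human TRb ligand-binding domain, in Tris buffer with 1uM T3 and 5% DMSO. Incubated 5 hr ambient; normalized to unbound and bound controls.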
# Tau fibril FP – qHTS for Inhibitors of Tau Fibril Formation, Fluorescence Polarization; K18 P301L tau heparin fibrillization, Alexa594 FP, 6 h; Potency, µM (titrated, usually from 57.7 µM), inactives show top-dose activity, negative = inhibition, most hits filed as inhibitors; AID 1468, 2008; 280,000 tested, 0.39% active; Microtubule-associated protein tau (Homo sapiens), P10636; note: potency is the fitted concentration of half-maximal effect; nearly all actives have a fitted effect of over 55% in size
#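 Quantitative HTS format: compounds meet 15 uM recombinant K18 P301L tau and Alexa 594-tau tracer in 100 mM sodium acetate pH 7; 20 uM heparin triggers fibrillization at 37 C over 6 hr; FP gives the signal.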
# PNC assembly inh – High Content Assay for Compounds that inhibit the Assembly of the Perinucleolar Compartment; 140,000 tested, 3.1% active; activity change (PNC), negative = inhibition, % at 10 µM; PC3M PTB-GFP, PNC prevalence imaging, 16 h; stronger effect = lower value;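 active = readout at or below -70, meaning at least 70% loss of cells showing the perinucleolar compartment, a nuclear body marking cancer cells; inconclusive = readout between -30 and a set limit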;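 note: plate controls were DMSO wells for no effect and camptothecin positive control wells for full effect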
#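 Compounds are pinned in duplicate onto adhered PC3M cells stably expressing GFP-tagged PTB and incubated 16 h at 37 C. Cells are then fixed, nuclei stained with Hoechst, and PNC-positive cells counted.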
# Active calls of the source: *; ? = inconclusive; nt = no result shown; ! = not confirmed by another sample; [ ] = dose if it differs, or a comment. Unless noted, calls come from the whole dose curve; as a rule, active = well fitted curve in the direction sought with a large enough effect; inconclusive = small, poorly fitted or top-dose-only effect, or another doubt; inactive = no such curve, though single readings can be large; an effect the other way counts as inactive or inconclusive. Unless noted, % is set by controls: 0 for no effect and ±100 for the full control effect.
SMILES,Tau fibril ThT,TexasRed fluor,Tau fluor counter,TRb-SRC2 inh,Tau fibril FP,PNC assembly inh
CCC(=NCc1ccc2c(c1)OCO2)c1c(O)n(C2CCCCC2)c(=O)[nH]c1=O,-14%,3%,-6%,-6%,2%,-83*
COc1ccc2oc(=O)c(C(=O)NCCc3c(C)[nH]c4ccc(F)cc34)cc2c1,?,3%,7.9µM*[quencher],3%,?,nt
Cc1cc(C=C2C(=O)N(C)C(=S)N(C)C2=O)c(C)n1C1CCCC1,25µM*,5%,?,0%,?,58
CCCCn1c(O)c(C(CC)=Nc2cccc(C(=O)O)c2)c(=O)[nH]c1=O,-9%,-1%,1%,-9%,-5%,-90*
Cc1ccc(N=Nc2cc(C)ccc2N)cc1,11µM*,-1%,18µM*[quencher],1%,18%,nt
Cc1nccc2c1[nH]c1ccccc12,-4%,-1%,-12%,2%,?,nt
Cc1c2ccncc2c(C)c2c1[nH]c1ccccc12,11µM*,-3%,?,4%,5%,-115*
[O-]/[N+](=C/c1cccnc1)c1ccc(Br)cc1,28µM*,-3%,-20%,2%,?,-9
N#CSCC(=O)N1c2ccccc2CCc2ccccc21,14µM*,-2%,-19%,1%,?,?
O=C1NC(=O)N(CCNc2ncc(C(F)(F)F)cc2Cl)C(=O)C1Cc1ccc(Cl)cc1 (centres undefined),?,1%,-16%,-4%,?,nt
O=c1[nH]c(=O)n(CCC2=CCCCC2)c(O)c1/C=N/Nc1cccc2ccccc12,18µM*,11%,?,10%,?,nt
COc1ccc(C(=O)Nc2ccc(S(=O)(=O)N(Cc3ccccc3)c3ccccc3)cc2)cc1,?,-3%,?,8%,16µM*,nt
CC(C)NS(=O)(=O)c1ccc(OCC(=O)N2CCN(C)CC2)cc1,6%,2%,0%,7%,-1%,-5
O=C(COc1ccc(S(=O)(=O)N2CCCCC2)cc1)N1CCN(Cc2ccccc2)CC1,-11%,0%,-7%,0%,4%,?
Cc1ccc(N)c(C)c1,nt,-1%,nt,-6%,nt,nt
Cc1ccc(Cl)c(O)c1,nt,-3%,nt,5%,nt,nt
CCCCCOc1ccc(C)cc1CN(CCCl)CCCl,?,-1%,-11%,32µM*,1%,nt
O=[N+]([O-])/C=C/c1ccccc1,nt,1%,nt,3%,nt,nt
BrCC1C[n+]2c(SCc3ccccc3)nc3sc4c(c3c2O1)CCCC4 (centres undefined),?,-2%,-17%,-3%,1%,nt
CN(C)P(=NC(=S)c1cccn1C)(N(C)C)N(C)C,-7%,1%,-3%,-1%,0%,9
CN(C)C1C(=O)C(C(N)=O)=C(O)[C@@]2(O)C(=O)C3=C(O)c4c(O)cccc4[C@@](C)(O)C3[C@H](O)C12 (some centres undefined),7.1µM*,?,?,-5%,?,nt
O=C(COc1ccc(Cl)cc1)Nc1ccc(Cl)cc1C(=O)c1ccccc1,-17%,-16%,-26%,4%,0%,nt
CC1=C(C(=O)OC(C)C)[C@]2(C(=O)N(CC(N)=O)c3ccccc32)C(C#N)=C(N)O1,-5%,-3%,-4%,-1%,-5%,-100*
O=C(O)c1ccccc1N=Nc1c(O)[nH]c(=O)[nH]c1=O,-4%,-7%,9%,-2%,5%,nt
CC/C(=N\N1CCCCCC1)c1c(O)n(-c2ccccc2C)c(=O)[nH]c1=O,-17%,-1%,-9%,-3%,6%,-95*
SMILES,Tau fibril ThT,TexasRed fluor,Tau fluor counter,TRb-SRC2 inh,Tau fibril FP,PNC assembly inh
COc1ccc(Cl)cc1NC(=O)c1sc2nc3c(cc2c1N)N1CCC3CC1,4%,-3%,0%,6%,0%,nt
CN(C)c1ccc(NC(=O)Oc2ccccc2)cc1,14µM*,?,?,45µM*,?,31
CC(C(=O)c1cn(C)c2ccccc12)c1ccccc1 (centres undefined),-2%,-8%,-16%,2%,3%,2
O=c1[nH]c(=O)n(Cc2ccccc2)c(O)c1C=Nc1ccc(CN2CCOCC2)cc1,1%,3%,6%,-14%,-1%,27
Cc1cc(CN(C)C)c(OC(=O)N(C)C)cc1C,10%,2%,5%,3%,8%,-122*
c1cncc(C2CCCN2)c1 (centres undefined),-9%,-1%,-5%,6%,-10%,nt
Cc1cccc(CN2C(=O)CN=C(c3ccccc3Cl)c3cc(Cl)ccc32)c1,-14%,-10%,-8%,-3%,3%,nt
O=C1NC(=O)N(Cc2ccccc2Cl)C(=O)/C1=C/N1CCOCC1,18µM*,-5%,-23%,-5%,?,34
O=C1NC(=O)C(=Cc2coc3ccccc3c2=O)C(=O)N1,?,0%,-19%,-5%,?,nt
O=S1(=O)N(CCN2CC=C(c3c[nH]c4cc(F)ccc34)CC2)c2cccc3c2N1CCC3,?,?,8.9µM*[quencher],3%,12%,nt
O=C(Cc1ccccc1)N1CCN(Cc2ccc([N+](=O)[O-])cc2)CC1,-3%,1%,3%,-9%,0%,-5
CC(C)OC(=O)Nc1cccc(Cl)c1,-8%,3%[201 µM],-1%,-1%[201 µM],8%,nt

# Bioassay records as filed in PubChem.
